Experimental data taken from PubChem BioAssay.
Calls of active or inactive are those of the source.

Experiments:
[1] = E. coli DRC41 culture turbidity changes, primary screen, E. coli filamentation inducer project, strain DRC41, OD650, 48 h (AID 1152);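 further: E. coli MC1000 strain DRC41 lacking acrAB efflux pump and sulA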; settings: E. coli DRC41 (acrAB sulA), higher = more signal, called active from +8 up or from −8 down
[2] = small-molecule binders of probe aLefty1, primary screen, biochemical, small-molecule microarray, 635/667 nm fluorescence (AID 1153); settings: higher = more signal;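 further: score merges spot fluorescence with signal-to-noise ratio from the scanned slide images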
[3] = PSAC antagonists in infected red cells, primary screen, cell-based, P. falciparum Indochina, OD700, 1 h (AID 1154); settings: P. falciparum Indochina infected RBC osmotic lysis, higher = more signal, called active from +8 up or from −8 down
[4] = PSAC antagonists in infected red cells, primary screen, cell-based, P. falciparum Indochina, OD700, 2 h (AID 1155);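 further: lysis reports solute entry through the parasite surface anion channel PSAC; channel blockers reduce lysis of infected cells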; settings: P. falciparum Indochina infected erythrocytes, osmotic lysis OD700; higher = more signal, called active from +8 up or from −8 down
[5] = osmotic lysis modulators in infected erythrocytes, primary screen, PSAC antagonist project, cell-based, P. falciparum Indochina, OD700, 3 h (AID 1156); settings: higher = more signal, called active from +8 up or from −8 down
[6] = PSAC antagonists in infected red cells, primary screen, cell-based, P. falciparum Indochina, OD700, 18 h (AID 1157); settings: P. falciparum Indochina infected erythrocytes, osmotic lysis OD700, 18 h; higher = more signal, called active from +8 up or from −8 down
[7] = modulators of S6 phosphorylation in cells, primary screen, cell-based, A549, cytoblot, luminescence, serum-stimulated (AID 1158); settings: A549 phospho-S6 cytoblot, 5 h, higher = more signal;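 further: serum-stimulated A549 lung adenocarcinoma cells; signal is phosphorylated S6 detected by cytoblot immunostaining with HRP secondary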
[8] = target: NADPH oxidase 2 (Homo sapiens) (UniProt P04839); assay: NOX2-dependent H2O2 signal modulators, primary screen, NOX inhibitor project, cell-based, HEK293-NOX2, PMA-stimulated, Amplex Red fluorescence (AID 1159); settings: 45 min, higher = more signal, called active from +8 up or from −8 down; further: test concentration not given here
Chain of NADPH oxidase 2 (Homo sapiens) (P04839 whole entry, looked up): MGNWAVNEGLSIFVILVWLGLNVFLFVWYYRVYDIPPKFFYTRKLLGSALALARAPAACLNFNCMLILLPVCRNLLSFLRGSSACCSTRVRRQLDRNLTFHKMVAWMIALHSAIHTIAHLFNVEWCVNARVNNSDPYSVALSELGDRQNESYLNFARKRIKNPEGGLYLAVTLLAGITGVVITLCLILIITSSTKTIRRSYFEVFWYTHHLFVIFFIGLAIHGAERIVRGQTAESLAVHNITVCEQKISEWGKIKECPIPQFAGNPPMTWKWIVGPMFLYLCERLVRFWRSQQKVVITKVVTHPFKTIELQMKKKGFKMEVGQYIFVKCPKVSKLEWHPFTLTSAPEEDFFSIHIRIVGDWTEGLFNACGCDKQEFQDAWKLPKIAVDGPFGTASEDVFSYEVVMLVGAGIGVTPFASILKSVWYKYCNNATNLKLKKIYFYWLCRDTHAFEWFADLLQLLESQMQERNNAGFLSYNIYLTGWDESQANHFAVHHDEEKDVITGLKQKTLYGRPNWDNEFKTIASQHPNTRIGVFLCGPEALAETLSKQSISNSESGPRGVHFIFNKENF

[9] = target: NADPH oxidase 4 (Homo sapiens) (UniProt Q9NPH5); assay: NOX4-dependent H2O2 signal modulators, primary screen, NOX inhibitor project, cell-based, HEK293-NOX4, tetracycline-induced, Amplex Red fluorescence (AID 1160); settings: 45 min, higher = more signal, called active from +8 up or from −8 down
Chain of NADPH oxidase 4 (Homo sapiens) (Q9NPH5 whole entry, looked up): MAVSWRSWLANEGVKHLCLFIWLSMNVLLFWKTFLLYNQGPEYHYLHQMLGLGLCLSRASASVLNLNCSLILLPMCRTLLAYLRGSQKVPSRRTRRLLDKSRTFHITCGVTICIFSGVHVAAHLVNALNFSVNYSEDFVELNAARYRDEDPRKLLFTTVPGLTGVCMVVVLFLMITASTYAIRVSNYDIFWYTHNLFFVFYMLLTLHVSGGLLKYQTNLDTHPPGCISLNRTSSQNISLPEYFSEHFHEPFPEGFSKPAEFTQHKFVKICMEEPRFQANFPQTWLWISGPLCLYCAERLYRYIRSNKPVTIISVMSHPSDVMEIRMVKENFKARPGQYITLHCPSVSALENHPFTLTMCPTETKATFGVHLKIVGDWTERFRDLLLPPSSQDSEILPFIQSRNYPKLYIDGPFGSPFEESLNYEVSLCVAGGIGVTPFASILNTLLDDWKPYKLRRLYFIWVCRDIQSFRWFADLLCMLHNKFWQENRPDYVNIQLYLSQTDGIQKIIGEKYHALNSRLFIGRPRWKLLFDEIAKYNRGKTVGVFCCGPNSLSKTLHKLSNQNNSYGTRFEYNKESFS

[10] = target: NADPH oxidase 5 (Homo sapiens) (UniProt Q96PH1); assay: NOX5-dependent H2O2 signal modulators, primary screen, NOX inhibitor project, cell-based, HEK293-NOX5, Amplex Red fluorescence (AID 1161); settings: HEK293-NOX5, ionomycin, 45 min, higher = more signal
Chain of NADPH oxidase 5 (Homo sapiens) (Q96PH1 whole entry, looked up): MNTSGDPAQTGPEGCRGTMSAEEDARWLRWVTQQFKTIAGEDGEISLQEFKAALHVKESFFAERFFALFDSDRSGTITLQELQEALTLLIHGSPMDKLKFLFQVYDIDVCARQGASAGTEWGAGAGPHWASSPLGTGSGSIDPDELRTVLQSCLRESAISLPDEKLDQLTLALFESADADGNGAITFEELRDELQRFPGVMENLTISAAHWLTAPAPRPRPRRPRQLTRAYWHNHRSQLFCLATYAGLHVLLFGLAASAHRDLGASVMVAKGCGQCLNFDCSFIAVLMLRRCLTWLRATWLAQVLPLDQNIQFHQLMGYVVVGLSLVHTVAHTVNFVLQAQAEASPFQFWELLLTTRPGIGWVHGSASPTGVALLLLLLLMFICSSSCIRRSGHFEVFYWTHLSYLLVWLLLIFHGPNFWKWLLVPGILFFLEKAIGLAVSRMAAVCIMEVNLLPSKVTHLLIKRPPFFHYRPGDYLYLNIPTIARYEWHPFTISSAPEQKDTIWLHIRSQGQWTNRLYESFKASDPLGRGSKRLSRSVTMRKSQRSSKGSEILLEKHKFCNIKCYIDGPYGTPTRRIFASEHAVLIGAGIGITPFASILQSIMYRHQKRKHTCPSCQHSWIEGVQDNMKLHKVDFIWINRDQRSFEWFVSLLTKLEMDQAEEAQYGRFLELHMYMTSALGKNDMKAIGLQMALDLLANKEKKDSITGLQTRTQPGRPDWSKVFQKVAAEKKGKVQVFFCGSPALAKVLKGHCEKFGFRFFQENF

Row | SMILES | z-score [1] | composite z-score [2] | z-score [3] | z-score [4] | z-score [5] | z-score [6] | z-score [7] | z-score [8] | z-score [9] | z-score [10]
1 | C=CCOC(=O)[C@H]1[C@@H]2C(=O)O[C@@H](c3ccccc3)[C@@H](c3ccccc3)N2[C@@H](c2ccc(OCCOC(=O)[C@H]3C[C@H]4C(=O)N[C@@H](CC(C)C)C(=O)N4[C@H]3c3ccc(O)cc3)cc2)[C@]12C(=O)Nc1ccccc12 | 0.324 (inactive) | 0.13 | 1.64 (inactive) | 0.998 (inactive) | 3.83 (inactive) | 0.964 (inactive) | 0.758 | 1.2 (inactive) | 0.776 (inactive) | 1.4
2 | COCCCN1C(=O)[C@@]2(c3ccc([N+](=O)[O-])cc3)CC(=O)N(CC34CC5CC(CC(C5)C3)C4)[C@@H]2c2ccc(CO)cc21 | 0.172 (inactive) | -0.298 | -0.409 (inactive) | 0.28 (inactive) | 1.48 (inactive) | 0.0583 (inactive) | 0.261 | 0.307 (inactive) | 0.183 (inactive) | 0.482
3 | CC[C@@H]1C=C(C(=O)O)[C@H](c2ccc(OC)cc2)N1S(=O)(=O)c1ccc(C)cc1 | -1.46 (inactive) | -0.0449 | 0.785 (inactive) | 0.453 (inactive) | -0.51 (inactive) | 0.437 (inactive) | -0.458 | 0.339 (inactive) | -0.517 (inactive) | -0.215
4 | Cc1ccc(N2C(=O)c3ccccc3[C@](C)(C(=O)NCCCN(C)C)[C@@H]2c2ccc(CO)cc2)nc1 | -0.666 (inactive) | -0.0058 | 1.23 (inactive) | 0.0681 (inactive) | 0.386 (inactive) | -0.135 (inactive) | -0.0873 | 0.627 (inactive) | 0.631 (inactive) | 0.199
5 | COCCOC(=O)N1C(=O)[C@@]2(c3cc(C#CCCO)ccc31)[C@H](C(N)=O)[C@H]1C(=O)O[C@H](c3ccccc3)[C@H](c3ccccc3)N1[C@@H]2c1ccccc1OCCO | -0.3 (inactive) | -0.147 | 12.2 (active) | 2.47 (inactive) | 1.99 (inactive) | 0.68 (inactive) | 1.02 | 1.51 (inactive) | 0.755 (inactive) | 0.594
6 | CC(C)N1C(=O)C[C@@](C(=O)NCCN2CCOCC2)(c2ccc([N+](=O)[O-])cc2)[C@H]1c1ccc(CO)cc1 | 0.344 (inactive) | -0.832 | 1.63 (inactive) | -0.0494 (inactive) | 1.53 (inactive) | 0.35 (inactive) | 0.265 | -0.54 (inactive) | -0.685 (inactive) | -2.46
7 | COCCOC(=O)N1C(=O)[C@@]2(c3cc(C#CCCO)ccc31)[C@H](c1ccc(OCCO)cc1)N1[C@H](c3ccccc3)[C@H](c3ccccc3)OC(=O)[C@H]1[C@@H]2C(=O)N1CCCCCCC1 | -0.453 (inactive) | 2.13 | 1.96 (inactive) | 0.877 (inactive) | -0.564 (inactive) | 0.115 (inactive) | -0.23 | 1.5 (inactive) | 1.02 (inactive) | 1.86
8 | COCCOC(=O)N1C(=O)[C@@]2(c3cc(C#CCC(C(=O)OC)C(=O)OC)ccc31)[C@H](C(N)=O)[C@H]1C(=O)O[C@H](c3ccccc3)[C@H](c3ccccc3)N1[C@@H]2c1ccc(O)cc1 | -0.247 (inactive) | 0.0406 | 26.5 (active) | 12.4 (active) | 3.28 (inactive) | 2.53 (inactive) | -0.255 | 1.29 (inactive) | 0.385 (inactive) | 0.73
9 | CCOC(=O)C1=C[C@@H](C(C)(C)C)N(S(=O)(=O)c2ccc(C)cc2)[C@H]1c1ccc(C#N)cc1 | -1.02 (inactive) | 0.337 | 3.01 (inactive) | 1.33 (inactive) | -0.217 (inactive) | 0.905 (inactive) | -0.561 | -0.642 (inactive) | -0.508 (inactive) | 1.11
10 | COC(=O)[C@@]1(Cc2ccccc2)[C@H]2c3cc(C(=O)N(C)C)n(Cc4ccc(S(C)(=O)=O)cc4)c3C[C@H]2CN1C(=O)c1ccccc1 | -1.77 (inactive) | 0.71 | 1.5 (inactive) | 0.542 (inactive) | 1.95 (inactive) | 0.814 (inactive) | 0.393 | 1.12 (inactive) | -2.78 (inactive) | -2.6
11 | COc1ccc([Si](C)(C)[C@@H]2[C@@H](CC(=O)N3Cc4ccccc4C[C@H]3CO)O[C@]3(C(=O)N(Cc4ccc(N5CCOC5=O)cc4)c4ccccc43)[C@H]2C)cc1 | 0.378 (inactive) | -0.0868 | 8.18 (active) | 1.59 (inactive) | 0.374 (inactive) | 0.892 (inactive) | 0.982 | 0.393 (inactive) | 1.15 (inactive) | 1.88
12 | O=C1C[C@@](C(=O)NC2CC2)(c2ccc([N+](=O)[O-])cc2)[C@@H](c2ccc(CO)cc2)N1C1CCCCC1 | 1.25 (inactive) | 0.345 | 1.97 (inactive) | -0.0047 (inactive) | 0.736 (inactive) | -0.115 (inactive) | 3.97 | -1.06 (inactive) | -3.7 (inactive) | -5.08
13 | COc1ccc(C(=O)Nc2cccc(CN3C(=O)[C@]4(O[C@H](CC(=O)N5Cc6ccccc6C[C@H]5CO)[C@@H]([Si](C)(C)c5ccc(OC)cc5)[C@@H]4C)c4ccccc43)c2)cc1 | 1.66 (inactive) | 0.423 | 4.02 (inactive) | 1.49 (inactive) | 0.887 (inactive) | 1.04 (inactive) | 0.568 | 0.0795 (inactive) | 0.701 (inactive) | 2.01
14 | COc1ccc([Si](C)(C)[C@@H]2[C@@H](CC(=O)N(CCO)Cc3ccccc3)O[C@]3(C(=O)N(Cc4ccc(I)cc4)c4ccccc43)[C@H]2C)cc1 | 0.452 (inactive) | 1.03 | 5.81 (inactive) | 1.02 (inactive) | 0.408 (inactive) | 0.794 (inactive) | 0.421 | 0.454 (inactive) | 1.6 (inactive) | 1.55
15 | CCCCCCc1nc(-c2ccc(-c3ccc(Cl)c(Cl)c3)o2)cc2c1[Si](C(C)C)(C(C)C)OC2 | 0.615 (inactive) | -0.193 | 3.45 (inactive) | 0.259 (inactive) | 0.78 (inactive) | -0.84 (inactive) | 1.6 | -5.23 (inactive) | -4.25 (inactive) | -7.11
16 | C=C(COC)C(=O)CC[C@H](OC(=O)c1cccnc1)c1ccc(OCCO)cc1 | -0.367 (inactive) | -0.285 | 9.54 (active) | 1.2 (inactive) | 0.247 (inactive) | 0.553 (inactive) | -0.271 | -0.253 (inactive) | 0.592 (inactive) | -1.26
17 | CCOC(=O)C[C@H]1[C@H](OC(=O)c2cc3ccccc3oc2=O)[C@@H](NC(=O)CC(C)C)c2cc(OCCCO)ccc2N1C(=O)Cc1ccc(OC)cc1 | -0.752 (inactive) | -0.193 | 5.95 (inactive) | 0.711 (inactive) | 0.863 (inactive) | 0.5 (inactive) | -0.0561 | 0.166 (inactive) | 0.381 (inactive) | 1.38
18 | CCCC[C@H]1C[C@@H]1[C@@H]1N(C(C)=O)[C@H](c2cccc(OC)c2)CC12CC2 | -1.17 (inactive) | 0.416 | 3.6 (inactive) | 0.984 (inactive) | 1.1 (inactive) | 0.692 (inactive) | -0.168 | -0.927 (inactive) | 0.998 (inactive) | -2.9
19 | CCCCCCc1nc(Cc2cc(OC)c(OC)c(OC)c2)cc2c1[Si](C(C)C)(C(C)C)O[C@H]2c1ccccc1 | -1.42 (inactive) | 0.092 | 0.612 (inactive) | 0.482 (inactive) | 0.491 (inactive) | -0.23 (inactive) | -0.147 | -0.472 (inactive) | -0.137 (inactive) | -1.73
20 | C=C(CCCC)/C(=C/C[C@H](OC(=O)c1ccncc1)c1cccc(OCCO)c1)c1cnc2ccccc2c1 | -0.639 (inactive) | 0.0429 | 23.9 (active) | 7.01 (inactive) | 1.5 (inactive) | 1.26 (inactive) | -0.282 | -0.777 (inactive) | -0.293 (inactive) | -1.82
21 | CC1CC/C=C\[C@H]2OC34C=CCN(CCN5CCOCC5)C(=O)[C@H]3N(CCCO)C(=O)[C@@H]4C2C(=O)O1 (stereo not given in full) | -0.576 (inactive) | -0.0518 | 0.811 (inactive) | 0.354 (inactive) | -0.513 (inactive) | 0.136 (inactive) | 1.38 | 0.638 (inactive) | -1.71 (inactive) | 0.947
22 | C[N+](C)(C)CCCC[C@@H]1NC(=O)[C@@H]2C[C@H](C(=O)NCc3ccc(F)cc3)[C@H](c3ccc(O)cc3)N2C1=O | -0.7 (inactive) | -0.0186 | 0.936 (inactive) | 0.376 (inactive) | -1.65 (inactive) | 0.104 (inactive) | 0.567 | 0.274 (inactive) | 0.22 (inactive) | 1.17
23 | CCOC(=O)C1=CC[C@@H](c2ccc(OC)cc2)N(S(=O)(=O)c2ccc(C)cc2)[C@H]1c1ccc(C)cc1 | -1.22 (inactive) | 0.578 | 0.833 (inactive) | 0.905 (inactive) | -0.715 (inactive) | 0.68 (inactive) | -0.752 | 0.864 (inactive) | -0.627 (inactive) | 0.0417
